According to PubChem BioAssay (NCI):
Compounds without any hit were thinned out: in the full panel of roughly 83,000, 20% have a hit.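 Single-dose data. Exposure time 48 hours. Values below 10 considered active.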 Values without a mark were called inactive. The source made the active and inactive calls.

Legend:
Test in all cases: NCI-60 one-dose screen, 48 h (100 = growth as untreated, 0 = no growth, -100 = all killed)
Conditions in all cases: 10 µM unless noted
SK-MEL-2 melanoma = test system: SK-MEL-2 melanoma
EKVX NSCLC = test system: EKVX NSCLC
SN12C renal = test system: SN12C renal
UO-31 renal = test system: UO-31 renal
TK-10 renal = test system: TK-10 renal
A498 renal = test system: A498 renal
CCRF-CEM leukemia = test system: CCRF-CEM leukemia
MOLT-4 leukemia = test system: MOLT-4 leukemia
ACHN renal = test system: ACHN renal
CAKI-1 renal = test system: CAKI-1 renal

Row | SMILES | growth (SK-MEL-2 melanoma) | growth (EKVX NSCLC) | growth (SN12C renal) | growth (UO-31 renal) | growth (TK-10 renal) | growth (A498 renal) | growth (CCRF-CEM leukemia) | growth (MOLT-4 leukemia) | growth (ACHN renal) | growth (CAKI-1 renal)
1 | OC(CBr)c1ccnc2ccccc12 (centres undefined) | 93.3% | 103% | 99.6% | 83.4% | 89.4% | 102% | 76.8% | 93.8% |  | 
2 | Cc1cc(-c2ccccc2)cc(SC#N)[n+]1[O-] | 49.1% | 26.2% | 51.7% | 40.4% | 55.9% | 67.7% | 6.22% (active) | 10.1% |  | 
3 | O=C(Nc1ccc(N2CCCCC2)c(Cl)c1)c1ccc(Br)o1 | 91.9% |  | 80.6% | 51.5% | 102% | 102% | 74.9% | 75.4% | 64.3% | 94.8%
4 | C=C1C(=O)O[C@H]2[C@H]1CC/C(C(=O)NCCCCCCCCNC(=O)/C1=C/CC[C@@]3(C)O[C@H]3[C@H]3OC(=O)C(=C)[C@@H]3CC1)=C\CC[C@@]1(C)O[C@@H]21 | 80.1% | 97.2% | 76.2% | 80.8% | 64.4% | 107% | 4.79% (active) | 15.2% |  | 
5 | Cc1csc(NC(=O)c2sc3nc(-c4cccs4)ccc3c2N)n1 | 87.2% |  | 98% | 88% | 118% | 77.3% | 70.3% | 57.6% | 110% | 102%
6 | CCCCOC(=O)c1ccc(NC(=O)C(C)N2CCOCC2)cc1 (centres undefined) | 90.6% | 109% | 104% | 88.3% | 97.2% | 99.5% | 72.4% | 94.9% |  | 
7 | CN1C[C@@H](c2ccc(Cl)cc2)[C@]2(NC(=S)N(c3ccc(F)c(Cl)c3)C2=O)[C@@]12C(=O)NC1C=CC(Cl)=C[C@H]12 (some centres undefined) | 53.3% | 50.7% | -63.2% (active) | 26.1% | 82% | 66.8% | 6.69% (active) | 3.29% (active) |  | 
8 | CCOC(=O)C1C(=O)C=C(c2cnccn2)CC1c1ccc(OC)c(OC)c1 (centres undefined) | 86.4% | 101% | 100% | 87.4% | 87.8% | 119% | 82.2% | 73.2% |  | 
9 | CCN(CC)CCOC(=O)N1c2ccccc2Sc2ccccc21 | 97.9% | 106% | 101% | 87.9% | 88.2% | 97.1% | 69.1% | 96.1% |  | 
10 | CCNCCNc1cc(-c2ccc(F)cc2)c(C#N)c2nc3ccccc3n12 |  | 78.4% | 70.9% | 39.9% | 87.5% | -9.7% (active) | 27.1% | 61.4% | 9.08% (active) | 71.2%
11 | COc1ccc(/C(C)=C(\c2ccc(Cl)cc2)c2ccc(OCCN3CCCCCC3)cc2)cc1F |  | 57.7% | 57.4% | 32.4% | 81.7% | 77.6% | 36.2% |  | 64.5% | 22.6%
12 | Cc1nc(C)c(-c2nn3c(-c4cccc(F)c4)nnc3s2)s1 | 102% |  | 97.6% | 83.9% | 77.6% | 67.5% | 90.4% | 87% | 117% | 103%
13 | COc1ccc(C(=O)/C=C/c2cc3c(c(OC)c2)OCC(=O)N3)cc1 | 110% |  | 48.7% | 62.2% | 116% | 94.3% | 7.77% (active) | 6.17% (active) | 46.3% | 20.8%
14 | Clc1ccc(-c2nnc(Cn3ccnc3)o2)cc1 |  | 104% | 90.1% | 87% | 128% | 96.1% | 107% |  | 98.9% | 82.3%
15 | N[C@H]1CCC[C@@H]1NCCCCN1C(=O)c2cccc3cccc(c23)C1=O |  | 84.6% | 63.9% | 60.3% | 65.8% | 40.5% | 84.5% | 20.2% | 44.9% | 84.4%
16 | O=C1Nc2ccccc2SC1C1SC(=S)N(Cc2ccccc2)C1=O (centres undefined) |  | 105% | 99.5% | 73.1% | 21.8% | 109% | 51.1% |  | 108% | 78.2%
17 | Nc1c(C(=O)Nc2ccccc2)sc2nc3c(cc12)CCCCCC3 | 9.7% (active) |  |  | 16.6% | 36.3% | -0.375% (active) | 6.81% (active) | 18.3% | 26.5% | 42%
18 | Fc1ccc(Nc2nc3nonc3nc2Nc2ccc(F)cc2)cc1 | -26.2% (active) |  | 12% | -6.75% (active) | -4.95% (active) | -41.1% (active) | 17.1% | -8.01% (active) | -15.9% (active) | -8.48% (active)
19 | CCC(=O)OC1=C(C)SC2=NC(c3ccc(Cl)c(Cl)c3)=CC(c3cc(OC)c(OC)c(OC)c3)N21 (centres undefined) | 107% |  | 95.3% | 82.1% | 133% | 116% | 90.7% | 99.3% | 102% | 87.8%
20 | COc1cc2oc(-c3cccc(C(=O)Nc4ccc(C#N)cc4)c3)cc(=O)c2c(O)c1OC | 74.4% |  | 64.9% | 55.3% | 50.5% | 86.7% | 88.5% | 88.3% | 38.7% | 85.2%
21 | O=C1CSC(c2ccccc2)N1c1ccccc1 (centres undefined) | 74.4% |  | 101% | 85.7% | 110% | 61.7% | 97.1% | 107% | 101% | 102%
22 | CCCCCCCSc1ccc(C(=O)O)cc1 | 103% |  | 93.2% | 84% | 105% | 97.5% | 91.5% | 106% | 94.6% | 103%
23 | CNC(=O)c1cc(Oc2ccc3nc(Nc4cc(Cl)cc(Cl)c4)ccc3c2)ccn1 |  | 53.1% | 78.9% | 58.9% | 74.3% | 35.2% | 81.1% |  | 62.6% | 84.1%
24 | Cn1cc(-c2ccc3nc(-c4ccc(CC(=O)Nc5cc(C(C)(C)C)no5)cc4)cnc3c2)cn1 |  | 26.1% [30 µM] | 3.38% [30 µM] (active) | 7.7% [30 µM] (active) | 63.5% [30 µM] | -4.96% [30 µM] (active) | 45.9% [30 µM] |  | 5.16% [30 µM] (active) | 6.29% [30 µM] (active)
25 | COc1ccc(NC(=O)C(=O)c2c[nH]c3ccc(F)cc23)cc1 | 106% |  | 98.9% | 96.4% | 132% | 65.8% | 97.8% | 90.8% | 93.8% | 93.1%
26 | C=C(C)[C@@H]1CC[C@]2(CO)CC[C@]3(C)[C@H](CC[C@@H]4[C@@]5(C)C=C(C#N)C(=O)C(C)(C)[C@@H]5CC[C@]43C)[C@@H]12 |  | 15.4% | 8.07% (active) | -8.85% (active) | 36.2% | -0.306% (active) | 2.24% (active) |  | 12% | 22.8%
27 | COC(=O)CNC(=O)C(=O)c1c(O)c(O)c(C(C)C)c2cc(C)c(-c3c(C)cc4c(C(C)C)c(O)c(O)c(C(=O)C(=O)NCC(=O)OC)c4c3O)c(O)c12 |  | 5.91% (active) | 32.9% | 1.7% (active) | 22.6% | 27.6% | 24.4% | 15.7% | 3.33% (active) | 51.4%
